# High-throughput results from PubChem BioAssay.
# Rows were chosen to be rich in hits. Some 2.9% of all compounds tested hit in one or more screens of this group.
# IP6K1 inhibitor: Primary qHTS assay for small molecule inhibitors of Inositol hexaphosphate kinase 1 (IP6K1); Inositol hexakisphosphate kinase 1 (Homo sapiens), Q92551; IP6K1 kinase, ADP-Glo luminescence, 2 h; stronger effect = lower value; activity change, % (series mostly up to about 58 µM); 0.81% of 140,000 active; AID 1645851, 2021; in the data active means activity change below about -25%; further: on the % scale 0 is the no-effect control and ±100 the full control effect
#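 ADP-Glo luminescence measures ADP made by human IP6K1 during a 2 h RT reaction with ATP/IP6 (mix at 1.3 mM/130 uM); top library doses 57.5 and 19.1 uM final.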
# SNCA expr inh: Primary qHTS assay for inhibitors of alpha-synuclein gene (SNCA) expression | HEK-293 SNCA-luciferase knock-in, luminescence, 24 h | Potency, µM (highest dose often 57.2 µM), inactives show at the highest dose activity change, negative = inhibition, hits mostly inhibitors | 0.17% of 140,000 active | AID 1671194, 2021;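 further: potency means the concentration at half of the fitted maximal effect; plate controls were DMSO cells for no effect and cell-free wells for full effect; nearly all actives have a fitted effect of over 45% in size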
# KDM5B inh: Primary screen for KDM5B Histone Demethylases FDH-coupled qHTS | KDM5B demethylase, FDH-coupled NADH fluorescence (FDH is formaldehyde dehydrogenase) | Potency, µM (titrated, usually from 57.7 µM), actives largely listed as inhibitors | 2.6% of 220,000 active; further: potency means the concentration at half of the fitted maximal effect; 0% is about no effect; nearly all actives have a fitted effect of over 70% in size
# Target sequence (Q9UGL1 whole entry, looked up): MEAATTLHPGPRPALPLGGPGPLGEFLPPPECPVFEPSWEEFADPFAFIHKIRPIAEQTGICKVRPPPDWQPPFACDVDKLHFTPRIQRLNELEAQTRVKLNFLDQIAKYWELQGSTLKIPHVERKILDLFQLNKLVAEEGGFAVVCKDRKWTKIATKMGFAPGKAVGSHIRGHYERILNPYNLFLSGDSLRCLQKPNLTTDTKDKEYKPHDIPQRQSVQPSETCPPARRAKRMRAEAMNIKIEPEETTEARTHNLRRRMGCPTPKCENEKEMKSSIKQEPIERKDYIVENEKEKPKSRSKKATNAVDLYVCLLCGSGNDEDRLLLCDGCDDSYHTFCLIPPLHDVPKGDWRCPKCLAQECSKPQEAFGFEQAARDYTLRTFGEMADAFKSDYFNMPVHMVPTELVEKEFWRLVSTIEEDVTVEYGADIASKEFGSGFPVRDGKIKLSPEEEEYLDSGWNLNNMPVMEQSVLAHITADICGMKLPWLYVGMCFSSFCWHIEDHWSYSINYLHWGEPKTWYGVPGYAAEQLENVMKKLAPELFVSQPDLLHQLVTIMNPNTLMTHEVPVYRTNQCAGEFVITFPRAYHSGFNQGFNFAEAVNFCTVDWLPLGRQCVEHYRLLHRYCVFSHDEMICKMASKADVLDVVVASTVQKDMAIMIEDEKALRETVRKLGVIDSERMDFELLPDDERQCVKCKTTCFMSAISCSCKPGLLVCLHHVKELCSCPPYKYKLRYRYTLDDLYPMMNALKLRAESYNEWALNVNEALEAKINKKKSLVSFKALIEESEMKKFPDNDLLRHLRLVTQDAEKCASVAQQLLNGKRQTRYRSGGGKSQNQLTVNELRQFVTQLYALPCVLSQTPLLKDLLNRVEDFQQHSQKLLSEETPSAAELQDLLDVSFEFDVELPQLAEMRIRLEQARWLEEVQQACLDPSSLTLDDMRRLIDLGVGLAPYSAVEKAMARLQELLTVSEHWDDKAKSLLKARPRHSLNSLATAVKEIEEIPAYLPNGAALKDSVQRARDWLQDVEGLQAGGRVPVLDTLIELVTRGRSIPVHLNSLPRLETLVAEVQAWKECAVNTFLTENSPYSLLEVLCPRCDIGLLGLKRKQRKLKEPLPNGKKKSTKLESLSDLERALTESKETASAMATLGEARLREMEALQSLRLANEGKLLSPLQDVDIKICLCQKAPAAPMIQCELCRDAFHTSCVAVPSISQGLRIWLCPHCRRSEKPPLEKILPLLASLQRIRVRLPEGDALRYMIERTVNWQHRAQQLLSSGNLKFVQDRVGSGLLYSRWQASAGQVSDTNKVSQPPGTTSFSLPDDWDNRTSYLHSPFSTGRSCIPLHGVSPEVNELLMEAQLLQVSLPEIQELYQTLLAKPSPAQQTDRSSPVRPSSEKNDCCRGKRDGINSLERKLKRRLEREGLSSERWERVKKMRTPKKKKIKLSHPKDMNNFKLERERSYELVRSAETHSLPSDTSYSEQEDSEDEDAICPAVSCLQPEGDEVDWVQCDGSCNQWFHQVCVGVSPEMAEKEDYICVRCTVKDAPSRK
#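 KDM5BΔAP (200 nM final) in 50 mM HEPES pH 7.5, 0.01% Tween-20 was preincubated 10 min at RT with compound over a concentration range. Substrate mix (H3K4me3 12.5 µM, α-KG 25 µM, Fe²⁺, ascorbate, NAD⁺, FDH) was added, and NADH fluorescence change over 30 min gave dose-response curves.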
# HEK293 viab: GF-AFC viability counterscreen for inhibitors of alpha-synuclein gene (SNCA) expression; HEK-293-SNCA-luc viability, GF-AFC fluorescence, 24 h; Potency, µM (series often up to 57.1 µM), for the others: at the highest dose activity change, negative = cytotoxicity, hits mostly cytotoxic; 0.12% of 150,000 active; AID 1671193, 2021;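 further: potency means the concentration at half of the fitted maximal effect; 0% = DMSO-treated cells and -100% = medium-only wells without cells; nearly all actives have a fitted effect of over 30% in size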
#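 Cytotoxicity counterscreen: after 24 h compound treatment of genome-edited SNCA-luciferase HEK-293 cells, live-cell protease substrate GF-AFC read by fluorescence after 30 min; activity scaled between DMSO (0%) and medium-only (-100%), curves Hill-fitted.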
# * hit, by the source's call; i = inactive; ? = inconclusive; · = not tested or not shown; ! = not active in a repeat; [ ] = remark or other dose. Unless noted, the call rests on the fitted dose curve; in most records, active means well fitted curve in the direction sought with a large enough effect; inconclusive means small, poorly fitted or top-dose-only effect, or another doubt; inactive means no such curve, though single readings can be large; an effect the other way counts as inactive or inconclusive.
SMILES,IP6K1 inhibitor,SNCA expr inh,KDM5B inh,HEK293 viab
C#CCOc1ccccc1CN1CCN(c2ncc(F)cn2)CC1,15,0%,28µM*,6%
O=C(Nc1nc2ccccc2s1)NC1CC(=O)N(c2ccc3c(c2)OCCO3)C1 (centres undefined),·,·,i,·
Cc1ccc(-c2csc3ncnc(Sc4nnc(C)s4)c23)cc1,·,·,i,·
COc1cc(-c2ccnc3nc(C4CCCCC4)nn23)cc(OC)c1OC,14,8%,25µM*,2%
O=C(CCC1CCCN(S(=O)(=O)c2ccccc2)C1)N1CCc2ccccc2C1 (centres undefined),11,0%,22µM*,-9%
CCOc1ccc(-c2cc3c(=O)n(CCNC(=O)c4ccccc4)ccn3n2)cc1,-2,41%,i,-2%
COCCNc1nc(NCc2ccccc2OC)c2cnn(C)c2n1,-10,7%,?,5%
CCCCCCCc1ccc(/C=C/c2ccc(OCCCC)cc2)nc1,·,·,i,·
C[C@@]1(C(=O)Nc2ccc(F)nc2)CCCN1c1nc(Nc2cc(C3CC3)[nH]n2)c2cccn2n1,-2,-13%,·,1.9µM*!
CC(C)CN[C@H]1CO[C@H]2[C@@H]1OC[C@@H]2Nc1nccc(-c2cccs2)n1,13,5%[87.6 µM],32µM*,-17%[87.6 µM]
COc1nccnc1NC1CCN(C(=O)NC2CCCC2)CC1,-7,-2%,28µM*,-1%
CCn1cc(CCC(=O)NCc2ccccc2OC)c2ccccc21,27,2%,?,3%
COc1ccc(-c2cc(C(=O)NCc3c(C)cc(C)[nH]c3=O)c3c(c2)N(C(C)C)CCO3)cc1,-17,-29%,32µM*,-10%
CCOc1ccc(NC(=O)CSc2nc(-c3ccc(OC)cc3)nc3c2Cc2c(CO)cnc(C)c2O3)cc1,14,11%,i,14%
COc1ccc(-c2ccnc(N[C@H]3CO[C@H]4[C@@H]3OC[C@@H]4NC(=O)N3CCOCC3)n2)cc1,-12,-13%,?,4%
COc1cccc(-c2cc3c(=O)n(CCNC(=O)c4cc(C)cc(C)c4)ccn3n2)c1,-12,41%,32µM*,-13%
Cc1ccc(-c2cc(C(=O)NCCc3ccc(Cl)cc3)c3cnn(C)c3n2)cc1,1,1%,·,-25%
Cc1ccc(-n2nnc(-c3nsc(NC(=O)c4ccc(Cl)cc4)n3)c2C)cc1F,·,·,i,·
COCC(C)Nc1nccc(C2(c3ccccc3Cl)CCNCC2)n1 (centres undefined),5,9%,22µM*,-8%
CCSc1nc(N2CCCCC2)c2c3c(sc2n1)COC(C)(CC)C3 (centres undefined),·,·,i,·
Cc1ncoc1C(=O)NCc1cc(Cl)cc2c(C)c(-c3ccccc3)[nH]c12,2,-1%,35µM*,-15%
CCCn1c(=O)c2c(ncn2Cc2ccccc2)n(Cc2ccccc2)c1=O,·,·,i,·
O=C(Nc1cccc(Br)c1)N1CCC(n2cnnc2C2CC2)C1 (centres undefined),21,-7%,i,-5%
COc1cccc(CNC(=O)c2cc(-c3cc(Cl)cc(Cl)c3)c3nncn3n2)c1,-3,-5%,·,-1%
COc1ccc(Cl)cc1NC(=O)CN1C(=O)NC2(CCC(C)CC2)C1=O (centres undefined),19,2%,i,-9%
SMILES,IP6K1 inhibitor,SNCA expr inh,KDM5B inh,HEK293 viab
CS(=O)(=O)Nc1cc(-c2noc([C@@H]3CCCN3Cc3ccccc3)n2)ccn1,-10,-16%[87.6 µM],?,3%[87.6 µM]
C=CCNC(=O)C(NC(=O)c1ccc(OC)cc1)C1CCN(C(=O)C2CC2)CC1 (centres undefined),29,26%,i,3%
COc1ccc2cc(C(=O)N3CCC(C(=O)N4CCCC4)CC3)[nH]c2c1,·,·,i,·
Cc1ccsc1C(=O)N1CCCn2cc(-c3cccc(C#N)c3)nc21,0,67%,14µM*,8%
COCc1nc2nccc(-c3ccc4c(c3)CC(C)O4)n2n1 (centres undefined),-13,-3%,28µM*,-7%
Cc1cccc(N(C)c2ccc3cc(S(=O)(=O)N4CCCC4)ccc3n2)c1,18,-7%,?,6%
C/C=C(\C)C(=O)O[C@H]1C=C(CO)C(=O)[C@H](OC(C)=O)[C@H]1C(C)C,1,·,·,?
O=C(CCc1ccccc1)N1CCCC2(C1)Nc1cccnc1NC2=NC1CCCC1 (centres undefined),2,19%,25µM*,-22%
CCOc1ccc(-c2cc3c(=O)n(CCNC(=O)c4ccc(C)cc4)ccn3n2)cc1,-2,106%,i,7%
CCN(c1ccccc1)S(=O)(=O)c1ccc(NC(=O)c2nc(S(C)(=O)=O)ncc2Cl)cc1,-43*,?,?,10µM*
N#Cc1cccc(-c2cn3c(n2)N(C(=O)Cc2ccsc2)CCC3)c1,9,13%,32µM*,8%
COc1ccc(-c2nc(C)nc3c2CCN(Cc2cc(C)on2)CC3)cc1,-6,2%,20µM*,5%
COc1ccc(-c2cc(N3CCC(NC(=O)c4ccc(F)cc4Cl)C3)n[nH]2)cc1 (centres undefined),14,11%,?,-19%
CC(C)c1noc(-c2cccn3c(CNC(=O)c4ccc(F)cc4Cl)nnc23)n1,-1,-23%,25µM*,0%
O=C(N[C@H]1CCN2C(=O)c3cc(-c4ccc(Cl)cc4)ccc3NC(=O)[C@H]12)C1CCCC1,5,54%,25µM*,2%
CCCC(=O)NCc1cc2c(nc1OC)CN(C1CCCC1)C2=O,-1,5%,i,2%
COc1ccccc1N1CCN(S(=O)(=O)c2c(C)sc3ncn(CC(=O)Nc4ccccc4F)c(=O)c23)CC1,4,2.5µM*,i,3%
O=C(c1nc(-c2ccsc2)c2ccccn12)N1CCN(c2ncccn2)CC1,-4,-20%,25µM*,2%
COc1ccc(-c2cccc(CCOc3cnc4c(ccn4CC(=O)O)c3)c2)c(C)c1,-18,-5%[87.6 µM],40µM*,1%[87.6 µM]
Cc1ccc(C)c([S+](=O)([O-])c2nnn3c2nc(NCc2ccncc2)c2ccccc23)c1,3,-6%,89µM*,-20%
NC(=O)c1ccc(OC2CCN(C(=O)CC3CCCCC3)C2)nc1 (centres undefined),21,16%,i,0%
CCc1noc(-c2cccn3c(CNC(=O)COc4ccc(F)cc4)nnc23)n1,8,-23%,22µM*,-10%
O=C(c1cccc2[nH]ccc12)N1CC(Oc2cccc(-c3nc(-c4ccccc4)no3)c2)C1,-2,61%,25µM*,-13%
COc1ccc(CC(=O)N2CCN(c3nc4ncccc4o3)CC2)cc1,-1,28%,?,12%
O=C(NCc1ccc(F)cc1)C1CC(=O)N(c2n[nH]c3ccccc23)C1 (centres undefined),3,-10%,?,14%
COc1ccc(N2CCN(S(=O)(=O)CCNC(=O)Cc3ccc(-c4ccccc4)cc3)CC2)cc1,-27*,30%,i,23%
Cc1cn2nc(-c3nc(C4CCCN(C(=O)c5sccc5C)C4)no3)cc2c(=O)[nH]1 (centres undefined),10,-22%,25µM*,-9%
CCOc1nc2ccccc2nc1N1CCC(C(=O)Nc2cccc(CC)c2)CC1,·,·,i,·
CN1Cc2cccn2CC1CNC(=O)NC1CCCCC1 (centres undefined),-5,2%,28µM*,-7%
